APOBEC3A inh: blocks human APOBEC3A ssDNA deamination; inhibition, % at 20 µM; recombinant A3A, FAM/TAMRA ssDNA deamination fluorescence; 330,000 compounds, 0.41% hits;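 active = at least 40% inhibition at 20 µM here, with at most 30% in a related deaminase screen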;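 also: plate controls were A3A with DMSO for no effect and wells lacking A3A enzyme for full effect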
A3G deaminase: APOBEC3G (human) deaminase inhibition; inhibition, % at 20 µM; recombinant A3G, ssDNA deamination FAM/TAMRA fluorescence; 330,000 compounds, 0.28% hits;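 active = inhibition of at least 40% at 20 µM, with no more than 30% in the related APOBEC3A deaminase screen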;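 also: plate controls were DMSO wells with A3G for no effect and wells lacking A3G enzyme for full effect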
NALP1 yeast inh: NALP1 inhibition. S. cerevisiae NALP1/ASC/caspase-1 growth, X-gal OD620, 72 h. AID 2071. 280,000 compounds, 0.61% hits. inhibition, % at 10 µM; in the data active = inhibition mostly above about 24%, no sharp cut-off; inactive = mostly below about 32%
HGIII-sPLA2 inh: Blocks human group III sPLA2 activity. 370,000 compounds, 0.56% hits. Q9NZ20. AID 743126. QFRET BODIPY PC-A2 liposome hydrolysis, fluorescence. inhibition, % at 12.2 µM;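 active = inhibition above mean plus 3 SD of compounds lying within the high and low control bounds, cut at about 19% in these data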;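 also: 0% = median of test compound wells and 100% = no enzyme DMSO wells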
Target sequence (Q9NZ20 whole entry, looked up): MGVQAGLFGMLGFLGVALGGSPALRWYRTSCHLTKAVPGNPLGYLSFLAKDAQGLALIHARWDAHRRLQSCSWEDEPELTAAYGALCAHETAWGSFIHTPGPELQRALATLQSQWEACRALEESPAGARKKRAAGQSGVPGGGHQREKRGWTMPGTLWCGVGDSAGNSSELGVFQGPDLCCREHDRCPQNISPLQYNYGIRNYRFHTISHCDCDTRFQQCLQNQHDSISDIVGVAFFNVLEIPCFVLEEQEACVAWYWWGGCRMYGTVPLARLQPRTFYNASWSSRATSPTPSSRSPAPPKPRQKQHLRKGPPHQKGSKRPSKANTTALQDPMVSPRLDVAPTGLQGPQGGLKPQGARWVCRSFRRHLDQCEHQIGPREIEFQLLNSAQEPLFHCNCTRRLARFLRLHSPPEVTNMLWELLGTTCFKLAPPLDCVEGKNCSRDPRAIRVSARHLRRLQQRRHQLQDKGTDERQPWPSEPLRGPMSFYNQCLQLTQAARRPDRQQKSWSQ
Fh CTSL1 inh: blocks F. hepatica cathepsin L1 in PFM18AAP counter-screen. recombinant F. hepatica cathepsin L1, Z-Leu-Arg-MCA fluorescence. inhibition, % at 5.96 µM. 300,000 compounds, 0.49% hits. AID 1906;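 active = inhibition above the mean of all tested compounds plus 3 SD, set per screening campaign, cut at about 17% in these data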;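 also: 0% = plate median of test compound wells and 100% = 1 µM Z-Phe-Ala-diazomethylketone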
* marks the source's active call; other numbers are inactive results. Shown are actives, neighbours in structure and some others; about 2% of the full set was active somewhere.

What do the screens show for `CN1CCCN=C1/C=C/c1cccs1`?
APOBEC3A inh: -1; A3G deaminase: -9; NALP1 yeast inh: 19; HGIII-sPLA2 inh: 5; Fh CTSL1 inh: 3

Results for Cc1nc(-c2ccccc2)nc(Cl)c1Cl ?
APOBEC3A inh: -5; A3G deaminase: -5; NALP1 yeast inh: 33*; HGIII-sPLA2 inh: -1; Fh CTSL1 inh: -3

How did Cc1ccc(C(=O)NNC(=O)c2ccco2)cc1 do in these assays?
APOBEC3A inh: 2; A3G deaminase: -1; NALP1 yeast inh: 11; HGIII-sPLA2 inh: 18; Fh CTSL1 inh: -25

Results for Cn1cccc1C(=O)N1CCN(S(=O)(=O)c2cccs2)CC1 ?
HGIII-sPLA2 inh: 6

Results for CN(C)/C=C1\C(=O)N(c2ccc(Cl)c(Cl)c2)CS1(=O)=O ?
APOBEC3A inh: -3; A3G deaminase: -7; NALP1 yeast inh: -1; HGIII-sPLA2 inh: 2; Fh CTSL1 inh: 3

Results for CCCCC(CC)C1OCC(C[N+]2(C)CCOCC2)O1 (stereo not given) ?
APOBEC3A inh: 29; A3G deaminase: 19; NALP1 yeast inh: 19; HGIII-sPLA2 inh: 14; Fh CTSL1 inh: -2

Results for Cc1nn(-c2ccccc2)c(C)c1C=NNC(=O)CSc1nc2ccccc2n1C ?
HGIII-sPLA2 inh: 11

How did CC(=O)c1cccc(NC(=O)CN(C)S(=O)(=O)c2cccc3nsnc23)c1 do in these assays?
APOBEC3A inh: -8; A3G deaminase: -7; NALP1 yeast inh: 32*; HGIII-sPLA2 inh: 0; Fh CTSL1 inh: -2

Results for Cc1cc(C)c2cc(CN(CCN(C)C)C(=O)Nc3ccccc3Cl)c(=O)[nH]c2c1 ?
APOBEC3A inh: -6; A3G deaminase: 2; NALP1 yeast inh: 28*; HGIII-sPLA2 inh: -9; Fh CTSL1 inh: 3

How did O=Cc1cnc(N2CCN(c3ccccc3)CC2)s1 do in these assays?
APOBEC3A inh: -4; A3G deaminase: -6; NALP1 yeast inh: 39*; HGIII-sPLA2 inh: -3; Fh CTSL1 inh: 0

What do the screens show for `CC(=O)Nc1ccc(/C=N\NC(=O)c2cccc(S(=O)(=O)N(C)C)c2)cc1`?
HGIII-sPLA2 inh: 5

How did S=c1[nH]nc(-c2ccncc2)n1/N=C/c1cccc(Cl)c1 do in these assays?
APOBEC3A inh: -4; A3G deaminase: 53*; HGIII-sPLA2 inh: 2; Fh CTSL1 inh: -1

How did CN(CC(=O)Nc1ccc(F)c(F)c1)S(=O)(=O)c1cccc2cccnc12 do in these assays?
APOBEC3A inh: 0; A3G deaminase: -3; NALP1 yeast inh: 10; HGIII-sPLA2 inh: 6; Fh CTSL1 inh: -1

How did CCOC(=O)N1CCN(C(=O)C[C@H]2C[C@@]3(C(=O)OC)C(=C[C@H](C4CCCC4)O[C@@H]3C)N(Cc3ccc(Cl)cc3Cl)C2=O)CC1 do in these assays?
HGIII-sPLA2 inh: -14

How did Nc1ccccc1SCc1csc(-c2ccc(Cl)cc2)n1 do in these assays?
APOBEC3A inh: -1; A3G deaminase: -8; NALP1 yeast inh: 40*; HGIII-sPLA2 inh: 1; Fh CTSL1 inh: 0

How did CCCCN(C)CCNC(=O)c1cn(C)c(=O)c2c1c1ccccc1n2C do in these assays?
APOBEC3A inh: -2; A3G deaminase: -7; NALP1 yeast inh: 42*; HGIII-sPLA2 inh: 12; Fh CTSL1 inh: -2

How did Cc1ccc(CN2CCCCC(NC(=O)C(C)(C)C)C2=O)cc1 (stereo not given) do in these assays?
HGIII-sPLA2 inh: -3

Results for COc1ccc2c(c1OC)C(=O)OC2Nc1nc(-c2ccc(-c3ccccc3)cc2)cs1 (stereo not given) ?
APOBEC3A inh: 3; A3G deaminase: -3; NALP1 yeast inh: 58*; HGIII-sPLA2 inh: 9; Fh CTSL1 inh: 5

What do the screens show for `C#CCNC(=O)C[C@H]1C[C@@]2(C(=O)OC)C(=C[C@H](COCc3ccccc3)O[C@@H]2C)N(Cc2ccc(Cl)cc2Cl)C1=O`?
HGIII-sPLA2 inh: -18

Results for CCCCCCCCN1C(=O)[C@@H](CC(=O)NCCCOC)C[C@@]2(C(=O)OC)C1=C[C@H](C(C)C)O[C@@H]2C1CC1 ?
HGIII-sPLA2 inh: -7

Results for COCCCNC(=O)C[C@@H]1C(=O)N2CCCC3=C2[C@@]1(C(=O)OC)CCCC3 ?
HGIII-sPLA2 inh: 1

How did Cc1nc2c(c(=O)c3ccccc3n2C)c(=O)n1C1CCCCCC1 do in these assays?
APOBEC3A inh: -4; A3G deaminase: -8; HGIII-sPLA2 inh: -3; Fh CTSL1 inh: 4

Results for CCN1CCN(S(=O)(=O)c2ccc(Cl)c(C(=O)Nc3ccc(OC(F)F)cc3)c2)CC1 ?
APOBEC3A inh: -5; A3G deaminase: -3; NALP1 yeast inh: 22; HGIII-sPLA2 inh: -13; Fh CTSL1 inh: 1

What do the screens show for `CCCCCC1CCC(C(=O)O)CC1` (stereo not given)?
APOBEC3A inh: -4; A3G deaminase: -7; NALP1 yeast inh: 27*; HGIII-sPLA2 inh: 7; Fh CTSL1 inh: 0

What do the screens show for `CCCC/C=C1/[C@@H](C(C)C)N(Cc2ccc3c(c2)OCO3)C2=N[C@H](c3ccccc3)CC(=O)N21`?
HGIII-sPLA2 inh: 6

What do the screens show for `CC1CCC2(CCC(=O)N2C[C@@H](O)c2ccccc2)CC1` (stereo not given in full)?
HGIII-sPLA2 inh: 2

Results for COc1cccc(NC(=O)C2CCCN2C(=O)Nc2cccc3c2OCO3)c1 (stereo not given) ?
HGIII-sPLA2 inh: 6

How did CN(c1cccnc1)c1ccc(NC(=O)Cc2c[nH]c3ccccc23)cc1-c1ccc(F)c(F)c1 do in these assays?
HGIII-sPLA2 inh: 1

What do the screens show for `CN(C)C1=C(Cl)C(=O)N(c2ccc(Cl)c(Cl)c2)C1=O`?
APOBEC3A inh: 0; A3G deaminase: 5; HGIII-sPLA2 inh: -4; Fh CTSL1 inh: 38*

How did O=C(CSc1ccccc1)N1CCN(c2ccc(F)cc2)CC1 do in these assays?
APOBEC3A inh: -5; A3G deaminase: -12; HGIII-sPLA2 inh: 12; Fh CTSL1 inh: 17*

How did C/C(=N\NC(N)=S)C12CC3CC(CC(C3)C1)C2 do in these assays?
APOBEC3A inh: 0; A3G deaminase: 1; NALP1 yeast inh: -20; HGIII-sPLA2 inh: 6; Fh CTSL1 inh: 18*

Results for CC[n+]1ccccc1/C=C/c1ccc(N(C)C)cc1 ?
NALP1 yeast inh: 11; HGIII-sPLA2 inh: -1

How did COc1ccccc1N1CCN(C(=O)CSc2nc(N)cc(=O)[nH]2)CC1 do in these assays?
APOBEC3A inh: 2; A3G deaminase: -4; NALP1 yeast inh: 41*; HGIII-sPLA2 inh: 8; Fh CTSL1 inh: -2

Results for O=C(CN1C(=O)COc2ccc(Cl)cc21)Nc1nccs1 ?
APOBEC3A inh: 3; A3G deaminase: -1; HGIII-sPLA2 inh: -5

Results for COc1ccc(C(C)(C)C)cc1NC(=O)OC[C@@H]1CSCCS(=O)(=O)N1 ?
HGIII-sPLA2 inh: 0

Results for O=C(CSc1nnnn1-c1ccccc1)CC(=O)Nc1ccc(Cl)cc1 ?
APOBEC3A inh: -1; A3G deaminase: -2; NALP1 yeast inh: -5; HGIII-sPLA2 inh: -12; Fh CTSL1 inh: 24*
